Screening data as filed in PubChem BioAssay.
Shown are actives, neighbours in structure and some others; about 21% of the full set was active somewhere.
CHX counter – affects cycloheximide protein synthesis inhibition readout, counter-screen. cell reporter, cycloheximide protein synthesis inhibition counterscreen. max response, %. actives 12% (n = 300,000); in the data active = max response mostly above about 13%, no sharp cut-off; inactive = mostly below about 14%; also: read at 38.3 µM for the half of the compounds with a filed dose
NS1 inh – blocks influenza NS1 protein function; Potency, µM (doses to about 46.1 µM); actives 0.4% (n = 270,000); AID 2326; calls by dose curve; also: actives are rising curves; nearly all actives have a fitted effect of over 50% in size
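Recovery from NS1-induced slow growth read by OD600 in budding yeast switched to galactose assay medium (pH 6.0, -URA) at 1:100 dilution. Compound 23 nl per well; the matching strain lacking NS1 serves as control.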
Sm TGR inh – inhibitors of Schistosoma mansoni thioredoxin glutathione reductase; purified TGR, DTNB reduction, TNB absorbance 405 nm; Potency, µM (highest dose often 114 µM), most hits filed as inhibitors; actives 3% (n = 360,000); AID 485364; also: nearly all actives have a fitted effect of over 60% in size
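TGR 20 nM + NADPH 100 uM (dispensed conc.), cpd preinc 15 min RT; start with NADPH (500 uM addition) then DTNB (15 mM addition). Kinetic TNB absorbance, 405 nm filter. Four-parameter Hill fit across titration.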
Pf growth 96h – P. falciparum growth inhibition at 96 hours; AID 504834; P. falciparum luciferase reporter growth, 96 h; Potency, µM (series often up to 28.7 µM), usual class: inhibitors; actives 6.9% (n = 320,000)
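Delayed-death screen, second-generation endpoint: infected erythrocytes, 2% hematocrit, 0.05% parasitemia final; 96 hours at 37 C, 5% CO2; luciferase detection reagent; luminescence decrease equals reduced growth.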
Pf growth 48h – inhibits P. falciparum growth in the first generation, 48 h. AID 504832. P. falciparum luciferase growth in erythrocytes, 48 h. actives 5.9% (n = 310,000). Potency, µM (doses to about 28.7 µM), usual class: inhibitors
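A one-generation exposure of luciferase-tagged malaria parasites in RPMI 1640/Albumax erythrocyte culture, 37 C and 5% CO2. Inhibition is inferred from decreased luminescence after adding detection reagent.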
Shiga inhibitor – Shiga toxin inhibition; Vero cells, Shiga toxin protein synthesis inhibition reporter; inhibition, % at 38.7 µM; actives 9.2% (n = 290,000); in the data active = inhibition mostly above about 28%, no sharp cut-off; inactive = mostly below about 43%
Each line names hits and unclear results; the compound was inactive in the other large screens; ! = not confirmed by another sample. Unless noted, calls follow the shape of the dose curve; as a rule, active = well fitted curve in the direction sought with a large enough effect; inconclusive = small, poorly fitted or top-dose-only effect, or another doubt; inactive = no such curve, though single readings can be large; an effect the other way counts as inactive or inconclusive.

O=C(CSc1cccc2cccnc12)N1CCCC1	CHX counter 42, Shiga inhibitor 37
CC1(C)Cc2c(c(-c3ccco3)nc3sc4c(NCCN5CCOCC5)ncnc4c23)CO1	Sm TGR inh 39.8µM, Pf growth 96h inconclusive, Pf growth 48h 8.28µM
Nc1ccccc1Nc1cc(-c2cccc(Cl)c2)nn1-c1ccccc1	CHX counter 19.9, Pf growth 96h inconclusive, Pf growth 48h inconclusive, Shiga inhibitor active
COc1ccc(-c2oc3ncnc(N)c3c2-c2ccccc2)cc1	none (no result: Pf growth 48h)
O=[N+]([O-])c1cccnc1NCCNc1ncc(C(F)(F)F)cc1Cl	CHX counter 39, Shiga inhibitor 77
COc1cc(CCC(=O)NCc2ccc3c(c2)CCN3C(=O)c2ccccc2)cc(OC)c1OC	none (no result: CHX counter, NS1 inh, Pf growth 96h, Pf growth 48h, Shiga inhibitor)
c1ccc(Nc2ccc3c4c(cccc24)CC3)cc1	NS1 inh inconclusive, Pf growth 48h inconclusive
COc1ccc(NC(=O)CC2Oc3ccc(C)cc3NC2=O)cc1Cl (stereo not drawn)	none (no result: CHX counter, NS1 inh, Pf growth 96h, Pf growth 48h, Shiga inhibitor)
O=C(CN1CCN(C(=O)c2ccco2)CC1)Nc1ccc(F)cc1F	CHX counter 24.0, Pf growth 96h inconclusive, Shiga inhibitor 36.4
Cc1nn2cc(-c3ccc(-c4ccccc4)cc3)nc2s1	CHX counter 25.7
CNC(=S)Nc1cc(OC)ccc1OC	Sm TGR inh inconclusive
N#Cc1ccc(C(=O)Nc2cc(S(=O)(=O)Nc3ccc(Cl)cc3)ccc2N2CCCCC2)cc1	Pf growth 96h 10.4µM, Pf growth 48h 13.1µM
CCC(C)c1ccccc1N1CC(C(=O)N2CCN(S(=O)(=O)c3cccc([N+](=O)[O-])c3)CC2)CC1=O (stereo not drawn)	Pf growth 96h inconclusive, Pf growth 48h inconclusive (no result: CHX counter, NS1 inh, Shiga inhibitor)
CN(C)c1ccc(NC(=O)Nc2cccc3ccccc23)cc1	CHX counter 35.6, Sm TGR inh inconclusive, Pf growth 96h inconclusive, Shiga inhibitor 76.7
COc1ccc(C(C(=O)NC2CCCCC2)N(C(=O)c2ccccn2)c2cccnc2)c(OC)c1 (stereo not drawn)	Pf growth 96h inconclusive
O=C(Nc1ccc(Br)c(C(F)(F)F)c1)c1ccc(C(F)(F)F)cc1	CHX counter 36.4, Pf growth 96h inconclusive, Pf growth 48h inconclusive, Shiga inhibitor 77.8
Cc1n[nH]c(=S)n1/N=C/c1ccc(OCc2ccc(Cl)cc2)cc1	none
O=C(CN1C(=O)c2ccccc2C1=O)c1ccc(F)cc1	CHX counter 26
CC(C)C(c1nnnn1CC1CCCO1)N1CCN(C2CCCC2)CC1 (stereo not drawn)	Pf growth 96h 13µM
COc1ccc(C(=S)N2CCOCC2)cc1OC(=O)c1ccc(C)cc1	Pf growth 96h 2.94µM
CCCCC(=O)Nc1ccc(NC(=O)c2ccco2)cn1	CHX counter 20
Cc1ccc(NC(=O)C2C3/C=C\CCCCC32)cc1 (stereo not drawn)	CHX counter 12, Pf growth 96h inconclusive
Cc1cc(NC(=O)CCC(=O)N(c2cccc(F)c2)C(C(=O)NC2CCCC2)c2ccccc2)no1 (stereo not drawn)	Pf growth 96h inconclusive, Pf growth 48h inconclusive
O=C(Cn1nc(C(=O)O)c2ccccc2c1=O)c1c[nH]c2ccccc12	CHX counter 9.4, Shiga inhibitor 34.7
COc1ccc(N/C(=N/c2nc(C)cc(C)n2)NC(=O)Nc2ccc(Cl)c(Cl)c2)c(OC)c1	Pf growth 96h 10µM, Pf growth 48h 12µM
O=C(Nc1ccc(Cl)c(Cl)c1)N(Cc1c[nH]c2ccccc12)C1CCCCC1	none (no result: CHX counter, NS1 inh, Pf growth 96h, Pf growth 48h, Shiga inhibitor)
CCCCCCNC(=O)c1ccc(Br)o1	CHX counter 33!, Pf growth 48h inconclusive, Shiga inhibitor active!
COc1ccccc1Nc1cc(C(=O)NCCCN2CCOCC2)c2ccccc2n1	Pf growth 96h 0.93µM (no result: Pf growth 48h)
c1ccc(-c2cn(-c3ccccc3)c3[n+]2CCCS3)cc1	Pf growth 96h inconclusive, Pf growth 48h inconclusive
OC[C@H]1O[C@@](CO)(O[C@H]2O[C@H](CO)[C@@H](O)[C@H](O)[C@H]2O)[C@@H](O)[C@@H]1O	none (no result: CHX counter, NS1 inh, Sm TGR inh, Shiga inhibitor)
Cc1ccccc1C(=O)NC(=S)Nc1ccccc1C(F)(F)F	Pf growth 96h inconclusive
COc1ccc(NC(=O)COC(=O)C2CC(=O)N(c3ccc(C)cc3)C2)cc1 (stereo not drawn)	Pf growth 96h inconclusive
COc1ccc(-c2nc3scc(CCNS(=O)(=O)c4ccc(Oc5ccccc5)cc4)n3n2)cc1OC	none (no result: CHX counter, NS1 inh, Pf growth 96h, Pf growth 48h, Shiga inhibitor)
COc1cccc(C2CC(=O)Nc3cc(OC)c(OC)c(OC)c32)c1OC(C)C (stereo not drawn)	none (no result: CHX counter, NS1 inh, Pf growth 96h, Pf growth 48h, Shiga inhibitor)
Cc1noc(-c2ccc(-c3noc(-c4cccc(F)c4)n3)cc2)n1	none (no result: CHX counter, NS1 inh, Pf growth 96h, Pf growth 48h, Shiga inhibitor)
CC(C)CNC(=O)c1nc(-c2ccccc2)n(-c2ccccc2)n1	none
CCCCc1nc2cc(C(=O)N3CCCC3)ccc2o1	CHX counter 31, Shiga inhibitor 68
CC12CCC(C(=O)Nc3ncc([N+](=O)[O-])s3)(OC1=O)C2(C)C (stereo not drawn)	Pf growth 96h inconclusive, Pf growth 48h inconclusive
Cc1ccc(C)n1-c1c(C(=O)NCCC(C)C)sc2ncccc12	none (no result: CHX counter, NS1 inh, Pf growth 96h, Pf growth 48h, Shiga inhibitor)
CN(Cc1ccc(F)cc1)C(=O)c1ccc(NC(=O)CC2SC(N3CCCC3)=NC2=O)cc1 (stereo not drawn)	Pf growth 96h inconclusive, Pf growth 48h inconclusive (no result: CHX counter, NS1 inh, Shiga inhibitor)
CC(C)c1ccc(OCC(=O)NCCS(=O)(=O)N2CCN(c3ccc(F)cc3)CC2)cc1	none (no result: CHX counter, NS1 inh, Pf growth 96h, Pf growth 48h, Shiga inhibitor)
O=C(C1CC1)N1CCc2sccc2C1c1ccc(Cl)cc1 (stereo not drawn)	Pf growth 96h inconclusive, Pf growth 48h inconclusive
Cc1ccc(-n2cc(CCCCCCCCC(=O)O)nn2)cc1	Pf growth 96h 5.9µM
Cc1ccc(OCc2nc(C#N)c(NCc3ccco3)o2)cc1	Sm TGR inh inconclusive, Pf growth 96h inconclusive (no result: Pf growth 48h)
O=C(O)CCc1ccc(-c2ccccc2)o1	CHX counter 15, Sm TGR inh 1.4µM
CCOC(=O)CSc1nc2cc3c(cc2cc1CC)OCCO3	Sm TGR inh inconclusive, Pf growth 96h 12µM, Pf growth 48h inconclusive
COC(CNC(=O)C(=O)Nc1cc2c3c(c1)CC(=O)N3CCC2)OC	none
CCSc1nc(CC)c2c(c1C#N)CCCC2	Pf growth 96h inconclusive
CCCn1c(=O)c2sccc2n2c(CCCC(=O)N3CCN(c4ccc(OC)cc4)CC3)nnc12	none (no result: CHX counter, NS1 inh, Pf growth 96h, Pf growth 48h, Shiga inhibitor)
COC(=O)c1sccc1NC(=O)CSc1cccc(Cl)c1Cl	CHX counter 11.6
O=C(CN1C(=O)C2CC=CCC2C1=O)NCC(=O)Nc1ccc(F)c(F)c1 (stereo not drawn)	none (no result: CHX counter, NS1 inh, Shiga inhibitor)
Cc1ccc(NC(=O)CN2C(=O)N/C(=C/c3ccco3)C2=O)cc1	NS1 inh inconclusive, Sm TGR inh 50µM
O=C(CSCc1ccc(F)cc1)N1CCc2c([nH]c3ccccc23)C1c1ccccc1 (stereo not drawn)	none (no result: CHX counter, NS1 inh, Pf growth 96h, Pf growth 48h, Shiga inhibitor)
COCCNC(=O)CCn1c(=O)c2cc(OC)c(OC)cc2n(CC(=O)Nc2ccccc2OC)c1=O	none (no result: CHX counter, NS1 inh, Pf growth 96h, Pf growth 48h, Shiga inhibitor)
Cc1nnc(NC(=O)CSc2ncnc3c2cnn3-c2ccccc2C)s1	none
Cn1c(=O)c2c(SCC(=O)N3CCc4ccccc43)nc(-c3cccc(F)c3)nc2n(C)c1=O	none (no result: CHX counter, NS1 inh, Pf growth 96h, Pf growth 48h, Shiga inhibitor)
O=C(Nc1ncccc1O)c1ccc(OCC2CCCO2)cc1 (stereo not drawn)	CHX counter 35.2, Pf growth 96h inconclusive, Shiga inhibitor 51.7
CC1(c2ccccc2)NC(=O)N(CC(=O)Nc2ccccc2N2CCCC2)C1=O (stereo not drawn)	Pf growth 48h inconclusive (no result: CHX counter, NS1 inh, Shiga inhibitor)
CCc1nn2cc(-c3ccccc3)nc2s1	none (no result: Pf growth 96h)
CN(C)c1ccc(C2NC(=O)c3ccccc3N2)cc1 (stereo not drawn)	CHX counter 46.4, Shiga inhibitor 65.8
